Bioassay records (PubChem BioAssay)
A selection: hits, their analogues and other compounds. The true share with any hit is near 4.1%.
Peg3 promoter – inhibitors of Peg3 promoter | HeLa PEG-Prom luciferase reporter, luminescence, overnight | actives 1.7% (n = 360,000) | inhibition, % at 20 µM;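 active = inhibition of at least 50% at 20 µM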
Shn3 3UTR inh – inhibitors of Schnurri-3 3'UTR reporter in osteoblasts. inhibition, % at 12.5 µM. AID 588674. actives 0.52% (n = 360,000). Clone20 osteoblast Shn3 3'UTR firefly luciferase, 24 h;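 active = mean inhibition of at least 75% with every replicate also reaching 75%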;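 also: 0% = median of neutral control wells and 100% = pilot-screen positive control compound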
TRPM1 prom inh – reduces MITF-dependent TRPM1 promoter luciferase signal. SK-MEL-5 TRPM1 promoter luciferase, 24 h. inhibition, % at 12.5 µM. actives 0.83% (n = 330,000). AID 488899;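 active = mean inhibition across replicates of 60% or more, whatever share of single replicates reaches that level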
TROY signal inh – inhibitors of TROY-dependent NF-kB signaling; inhibition, % at 10 µM; actives 0.98% (n = 360,000); AID 1347056; Q293 LMP1-TROYcd NF-kB luciferase reporter, 4 h;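 active = compounds whose plate-normalised and pattern-corrected inhibition of the luciferase reporter signal at the single screening dose is 50% or more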
EBV LMP1 NFkB – Epstein-Barr LMP1 NF-kappaB reporter inhibition. actives 0.69% (n = 350,000). AID 504558. LMP1-induced NF-kappaB luciferase reporter cells, luminescence. inhibition, % at 12.5 µM; in the data active = inhibition above about 41%;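 also: 0% = neutral control wells and 100% = reference inhibitor control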
TWEAK Fn14 block – inhibitors of TWEAK-Fn14 interaction signaling; TWEAK-stimulated Fn14 reporter cells, luciferase luminescence, 8 h; inhibition, % at 10 µM; actives 2% (n = 360,000); AID 1159606; in the data active = inhibition above about 50%
Active calls of the source: *; u = inconclusive; x = no result shown.

SMILES	Peg3 promoter	Shn3 3UTR inh	TRPM1 prom inh	TROY signal inh	EBV LMP1 NFkB	TWEAK Fn14 block
CCOc1cccc(/C=N/NC(=O)c2cccnc2)c1O	30	70	30	3	8	10
COc1cccc(OC)c1C(=O)Nc1ccnn1C	-2	-69	0	-4	2	18
COc1ccc(C(CNC(=O)c2cc3ccccc3cc2O)N2CCOCC2)cc1 (stereo not drawn)	15	3	13	12	-1	-1
O=C1C(Cl)=C(N2CCOCC2)C(=O)N1c1ccccc1F	4	1	13	6	9	70*
Cc1ccnc(NC(=O)c2cccc(NC(=O)c3ccc(Cl)c(Cl)c3)c2)c1	-20	-10	-6	-19	86*	-7
O=C1/C(=C\c2cc(Cl)c(O)c(Cl)c2)SC(=S)N1Cc1ccccc1	45	-14	5	70*	12	61*
CCn1cc(CN2CCC(C(=O)Nc3cccc(-c4cccc(F)c4)c3)CC2)cn1	17	10	-5	9	1	4
C/C(=N\Nc1cccc2cccnc12)c1ccccc1O	-233	-43	-3	-7	-84	29
Cn1nnnc1Sc1ncnc2scc(-c3ccc(C(F)(F)F)cc3)c12	97*	66	82*	55*	-4	93*
C=CC[n+]1c(/C=C2\C=Cc3cc(C)ccc3N2CC)ccc2ccccc21	35	93*	78*	40	45*	57*
COc1ccccc1CNC(=O)c1oc2ccccc2c1C	-5	6	-11	51*	0	-4
COc1ccc(-c2cc(=O)oc3c(C)c(OC(C)C(C)=O)ccc23)cc1 (stereo not drawn)	52*	19	-6	29	10	-16
O=C(Nc1ccccn1)NC1CCCCC1	-9	-12	-8	-13	84*	-6
COc1cccc(/C=N\NC(=O)c2ccc(Cn3cc(Br)c([N+](=O)[O-])n3)o2)c1O	34	89*	49	-30	15	-28
COC(=O)c1ccc(NC(=O)c2ccc[n+]([O-])c2)cc1	-2	16	2	2	4	87*
COc1ccc(/C(N)=N/OC(=O)c2ccc3ccccc3c2)cc1OC	-35	1	x	-73	3	-55
Cc1cc(-c2csc(NC(=O)c3ccc(S(=O)(=O)N(C)C)cc3)n2)c(C)n1-c1ccccc1	37	-3	21	-10	15	17
CCN(Cc1ccccc1)S(=O)(=O)c1ccc(C(=O)N2CCN(c3nc4ccccc4s3)CC2)cc1	-3	75	38	46	39	93*
CC(C)(C)c1ccc(C(=O)O/N=C(\N)c2ccccc2)cc1	104*	70	69*	90*	57*	105*
Cc1ccc(-c2nn(-c3ccc(F)cc3)cc2C(=O)NCCCN2CCCC2=O)cc1	-34	-17	-13	-27	-11	-7
C(=C\c1sc(Nc2ccccc2)n[n+]1-c1ccccc1)/c1ccccc1	101*	-18	79*	-51	-2	-3
Cc1c(C(=O)NCCC2=CCCCC2)oc2ccc(S(=O)(=O)N3CCOCC3)cc12	66*	34	13	38	14	52*
COc1ccc(/C=N/NC(=O)c2ccc(N(C)S(=O)(=O)c3ccccc3)cc2)cc1	-1	0	10	-4	-15	51*
COc1cc(C(=O)N/N=C/c2cccc(Oc3ccccc3)c2)ccc1O	-32	5	-4	-14	2	-12
O=C(COC(=O)c1cc(=O)[nH]c2ccccc12)NCc1ccc(Cl)cc1	5	6	-9	14	2	-17
SMILES	Peg3 promoter	Shn3 3UTR inh	TRPM1 prom inh	TROY signal inh	EBV LMP1 NFkB	TWEAK Fn14 block
COc1ccc(C(C#N)c2ccc(=O)[nH]n2)cc1 (stereo not drawn)	7	1	32	-12	52*	-6
COc1ccc(-c2cc(C#N)nc(Cl)n2)cc1	39	8	66*	80*	3	30
COc1ccc(CC(=O)Nc2cccc(-c3nnc(-c4ccc(C)cc4)o3)c2)cc1OC	111*	65	62*	64*	19	102*
O=C(NCc1ccccc1)c1c(Cl)nc(Cl)c(Cl)c1Cl	102*	-4	77*	66*	81*	93*
FC(F)(F)c1cc(CCN2CCNC[C@H]2Cc2cccc3ccccc23)cc(C(F)(F)F)c1	101*	38	10	-7	2	-5
COC(=O)c1cc(C(=O)OC)n(Cc2ccc(F)cc2)c1C	21	0	-13	-10	6	-6
COc1cccc(NC(=O)Cn2c(=O)n(CCC(=O)NC3CCN(Cc4ccccc4)CC3)c(=O)c3ccccc32)c1	15	3	-16	7	7	-14
COc1cccc(/C=N/NC(=O)c2nc(-c3ccccc3)cc(-c3ccccc3)n2)c1O	48	u	14	8	-8	51*
COc1ccc(-n2c(C)c([N+](=O)[O-])c3ccc(O)c(CN(C)C)c32)cc1	33	4	-13	x	70*	80*
O=C(/C=C/c1ccccc1)CC(O)(c1ccccc1)C(F)(F)F (stereo not drawn)	105*	-14	31	64*	-6	88*
O=C(c1ccccn1)N1N=C2/C(=C/c3ccccc3)CCCC2C1c1ccccc1 (stereo not drawn)	-3	-8	0	-10	-9	9
Cn1nccc1C(=O)Nc1ccc(S(=O)(=O)N2CCCC2)cc1	10	8	-5	6	6	1
COc1ccc(S(=O)(=O)NC(=O)C2(C)CCN2C(=O)C2(c3ccccc3)CC2)cc1 (stereo not drawn)	12	-2	x	-1	x	17
COc1cc(/C=N\NC(=O)c2ccc(Cn3nc([N+](=O)[O-])c(Cl)c3C)o2)ccc1O	4	3	0	-30	8	-6
COc1cc2c(cc1OC)C(C)=NC1(CCCCC1)C2	3	12	-7	-21	1	-14
O=C(NC1CCCCCC1)c1cc2ccccc2oc1=O	-281	-8	-71	5	-28	54*
COc1ccc(/C=N/NC(=O)c2cc(-c3ccc4c(c3)OCO4)n[nH]2)cc1OC	-10	-63	-10	-28	-17	52*
CCC1CCCCN1S(=O)(=O)c1ccc(NC(=O)c2nc(S(C)(=O)=O)ncc2Cl)cc1 (stereo not drawn)	107*	96*	104*	83*	4	77*
CCOC(=O)/C(C#N)=C/c1cc(C)n(-c2ccccc2)c1C	-229	-9	-63	89*	-25	84*
CC(=O)Nc1ccc(CC(=O)NCCC(c2ccccc2)c2ccccc2)cc1	19	-18	20	4	-7	12
N#Cc1cc2nc(O)c(O)nc2cc1[N+](=O)[O-]	-2	-2	5	-13	0	14
COC(=O)CSc1ncnc2scc(-c3ccccc3)c12	14	10	10	10	3	8
CN(C)/C(=N\S(=O)(=O)c1ccc(F)cc1)c1ccccc1	-2	17	-6	-2	-3	24
Fc1ccc(CSc2ncnc3scc(-c4ccccc4)c23)cc1	20	-3	-14	-4	6	-7
